Results reported in the supplement of paper PMC13172266.
Where a name gives a salt, the structure may show the parent alone.

Key:
Test in all cases: cell proliferation relative to vehicle (% of vehicle); higher = less growth inhibition
Conditions in all cases: 72 h
[1] = system: U2932 TK216-resistant clone 2
In short: (§1)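 Growth medium with 10% FBS at 37°C and 5% CO2 was used to culture U2932, an ABC-DLBCL line, in parental form and as two clones rendered resistant to an ETS-targeting agent by repeated exposure over almost a year. These cells received compounds from a 348-member targeted inhibitor library at 500 nM or 50 nM for 72 h, followed by 4 h of MTT, a 25% SDS stop and an absorbance read on a Cytation 3. The percentage of proliferating cells is reported relative to DMSO vehicle.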

[2] = system: U2932 TK216-resistant clone 3
In short: as §1

U2932 parental = system: U2932 parental
In short: as §1

Compound | cell proliferation ([1]; 50 nM) | cell proliferation ([1]; 500 nM) | cell proliferation ([2]; 50 nM) | cell proliferation ([2]; 500 nM) | cell proliferation (U2932 parental; 50 nM) | cell proliferation (U2932 parental; 500 nM)
CC(=O)O[C@@]12CO[C@@H]1C[C@H](O)[C@@]1(C)C(=O)[C@H](O)C3=C(C)[C@@H](OC(=O)[C@H](O)[C@@H](NC(=O)OC(C)(C)C)c4ccccc4)C[C@@](O)([C@@H](OC(=O)c4ccccc4)[C@H]21)C3(C)C [Docetaxel] | 8.81 | 11.6 | 5.58 | 6.54 | 9.62 | 9.31
Cn1cc(C2=C(c3ccc(Cl)cc3Cl)C(=O)NC2=O)c2ccccc21 | 105 | 96.2 | 105 | 108 | 97.8 | 100
Nc1nc(Nc2ccc(S(N)(=O)=O)cc2)nn1C(=O)c1c(F)cccc1F | 103 | 85.3 | 102 | 78.1 | 98.8 | 87.7
Cc1nc(NC(=O)N2CCC[C@H]2C(N)=O)sc1-c1ccnc(C(C)(C)C(F)(F)F)c1 | 98.4 | 78.7 | 96.2 | 85 | 97.7 | 91
COc1ccc(-n2c(SCCCN3C(=O)c4cccc5cccc(c45)C3=O)nnc2-c2ccncc2)cc1 | 106 | 97.3 | 104 | 99.4 | 94.3 | 94.5
O=C(NOCC1CC1)c1ccc(F)c(F)c1Nc1ccc(I)cc1Cl | 102 | 90.6 | 98.5 | 90.8 | 96.2 | 95.7
NCC(=O)Nc1ccc(-n2nc(C(F)(F)F)cc2-c2ccc3c(ccc4ccccc43)c2)cc1 | 99.6 | 84.6 | 95.3 | 72.8 | 96.2 | 82.4
Nc1ccn([C@@H]2O[C@H](CO)[C@@H](O)C2(F)F)c(=O)n1 [Gemcitabine] | 15.3 | 14.9 | 20.1 | 19.1 | 12.5 | 14.6
Cc1nc(-c2ccc(OCC(C)C)c(C#N)c2)sc1C(=O)O [Febuxostat] | 101 | 110 | 106 | 104 | 102 | 103
O=C(Nc1ccc(OC(F)(F)F)cc1)c1sccc1NCc1ccnc2ccccc12 | 105 | 101 | 105 | 109 | 100 | 98.9
CC[C@]1(O)C[C@H]2CN(CCc3c([nH]c4ccccc34)[C@@](C(=O)OC)(c3cc4c(cc3OC)N(C=O)[C@H]3[C@@](O)(C(=O)OC)[C@H](OC(C)=O)[C@]5(CC)C=CCN6CC[C@]43[C@@H]65)C2)C1 [Vincristine sulfate] | 9.22 | 10 | 7.89 | 9.97 | 10.4 | 13.4
COc1ccc(-c2ccc3c(N4CCOCC4)nc(N4C[C@@H](C)O[C@@H](C)C4)nc3n2)cc1CO | 95.3 | 46.8 | 98.9 | 49.3 | 91.4 | 57.7
C[C@@H]1CN(CC(=O)Nc2ccc3c(c2)Cc2cccc(-c4cc(=O)cc(N5CCOCC5)o4)c2S3)C[C@H](C)O1 | 102 | 101 | 103 | 97 | 105 | 111
CN1CCN(CCOc2cc(OC3CCOCC3)c3c(Nc4c(Cl)ccc5c4OCO5)ncnc3c2)CC1 [Saracatinib (AZD0530)] | 103 | 97.1 | 99.6 | 101 | 94.1 | 98.9
Nc1nc(F)nc2c1ncn2[C@@H]1O[C@H](COP(=O)(O)O)[C@@H](O)[C@@H]1O [Fludarabine Phosphate] | 98.2 | 110 | 103 | 104 | 102 | 93.7
Nc1ccccc1NC(=O)c1ccc(CNC(=O)OCc2cccnc2)cc1 [Entinostat (MS-275)] | 104 | 74.8 | 88.2 | 66.7 | 93.2 | 66.2
C[C@@H](Nc1cc(F)cc(F)c1)c1cc(C(=O)N(C)C)cc2c(=O)cc(N3CCOCC3)oc12 | 111 | 83.1 | 99.4 | 84.5 | 99.9 | 90.3
OCCn1cc(-c2ccc3c(c2)CC/C3=N\O)c(-c2ccncc2)n1 | 105 | 106 | 97 | 91.9 | 105 | 103
Cc1cc(Nc2cc(N3CCN(C)CC3)nc(Sc3ccc(NC(=O)C4CC4)cc3)n2)n[nH]1 [VX-680 (Tozasertib, MK-0457)] | 91.1 | 79.9 | 72.2 | 69 | 64.5 | 57.8
O=c1oc2c(O)c(O)cc3c(=O)oc4c(O)c(O)cc1c4c23 [Ellagic acid] | 99 | 110 | 106 | 107 | 101 | 100
O=C(O)c1ccc(Nc2ncc3c(n2)-c2ccc(Cl)cc2C(c2c(F)cccc2F)=NC3)cc1 | 104 | 80.2 | 112 | 86.2 | 99.6 | 65.5
CO[C@H]1/C=C\C=C(/C)C(=O)NC2=CC(=O)C(NCCN(C)C)=C(C[C@@H](C)C[C@H](OC)[C@H](O)[C@@H](C)/C=C(\C)[C@@H]1OC(N)=O)C2=O [17-DMAG (Alvespimycin) HCl] | 46.7 | 3.06 | 42.3 | 17 | 67 | 3.09

Compound | cell proliferation ([1]; 50 nM) | cell proliferation ([1]; 500 nM) | cell proliferation ([2]; 50 nM) | cell proliferation ([2]; 500 nM) | cell proliferation (U2932 parental; 50 nM) | cell proliferation (U2932 parental; 500 nM)
O=C(O)C1(C(=O)O)CCC1.[NH2-].[NH2-].[Pt+2] [Carboplatin] | 99.7 | 104 | 90.2 | 99.1 | 104 | 95.3
Cn1c(Nc2ccc(C(F)(F)F)cc2)nc2cc(Oc3ccnc(-c4ncc(C(F)(F)F)[nH]4)c3)ccc21 | 96.1 | 80.7 | 98.8 | 96.7 | 95.6 | 88
CC(=O)Nc1cccc(-n2c(=O)n(C3CC3)c(=O)c3c(Nc4ccc(I)cc4F)n(C)c(=O)c(C)c32)c1 | 103 | 105 | 98.2 | 93.7 | 92.9 | 94.4
Cc1cn(-c2cc(NC(=O)c3ccc(C)c(Nc4nccc(-c5cccnc5)n4)c3)cc(C(F)(F)F)c2)cn1 [Nilotinib (AMN-107)] | 106 | 110 | 102 | 106 | 103 | 103
COc1nc(C)cnc1NS(=O)(=O)c1cccnc1-c1ccc(-c2nnco2)cc1 [Zibotentan (ZD4054)] | 95.1 | 104 | 106 | 102 | 97.2 | 95.2
COc1cc2c(c(OC)c1OC)-c1c(cc3c(c1OC)OCO3)CC(C)C(C)C2 (stereo not drawn) [Schisandrin B (Sch B)] | 99.1 | 104 | 108 | 97.6 | 97.2 | 95.9
CCCCCCCCc1ccc(CCC(N)(CO)CO)cc1 [Fingolimod (FTY720) HCl] | 99.3 | 102 | 99.6 | 96.1 | 98.3 | 94.8
O=C(O)c1ccc(-c2c[nH]c3ncc(-c4ccccc4)cc23)cc1C1CCCC1 | 107 | 100 | 97.4 | 105 | 105 | 107
O=C(CCCCCCNC(=O)c1cnc(N(c2ccccc2)c2ccccc2)nc1)NO [Rocilinostat (ACY-1215)] | 104 | 104 | 110 | 96.5 | 98.5 | 92.2
O=c1sn(-c2cccc3ccccc23)c(=O)n1Cc1ccccc1 [Tideglusib] | 94 | 106 | 103 | 101 | 89.3 | 93.1
COc1cc(Nc2ncc(F)c(Nc3ccc4c(n3)NC(=O)C(C)(C)O4)n2)cc(OC)c1OC | 108 | 97.1 | 103 | 103 | 87.9 | 82.1
O=c1cc(-c2cccc3c2Sc2ccccc2S3)oc(N2CCOCC2)c1 | 108 | 102 | 98.8 | 95.3 | 102 | 103
Cc1ccc(C(=O)N(CCCN)[C@@H](c2nc3cc(Cl)ccc3c(=O)n2Cc2ccccc2)C(C)C)cc1 | 13 | 10.8 | 7.24 | 5.07 | 9.61 | 10.2
Cc1ccc(-c2cc(C(F)(F)F)nn2-c2ccc(S(N)(=O)=O)cc2)cc1 [Celecoxib] | 99.8 | 95.6 | 104 | 98.7 | 101 | 100
CC[C@@]1(O)C(=O)OCc2c1cc1n(c2=O)Cc2cc3c(CN(C)C)c(O)ccc3nc2-1 [Topotecan HCl] | 9.75 | 5 | 12.8 | 5.92 | 11.1 | 2.71
O=C1CCC(N2C(=O)c3ccccc3C2=O)C(=O)N1 (stereo not drawn) [Thalidomide] | 105 | 106 | 104 | 101 | 103 | 101
CCCCCCNC(=O)n1cc(F)c(=O)[nH]c1=O [Carmofur] | 98.3 | 101 | 104 | 99.8 | 102 | 103
C=CCn1c(=O)c2cnc(Nc3ccc(N4CCN(C)CC4)cc3)nc2n1-c1cccc(C(C)(C)O)n1 | 89.6 | 20.5 | 99.7 | 38.7 | 94.7 | 33.1
Cc1[nH]c(/C=C2\C(=O)Nc3ccc(S(=O)(=O)Cc4c(Cl)cccc4Cl)cc32)c(C)c1C(=O)N1CCC[C@@H]1CN1CCCC1 | 108 | 92.4 | 103 | 90.5 | 102 | 96.8
O=C1c2c(O)ccc(O)c2C(=O)c2c(NCCNCCO)ccc(NCCNCCO)c21 [Mitoxantrone HCl] | 9.19 | 5.75 | 14.8 | 10.6 | 16.4 | 7.06
CCCCCCCCCCCC1=C(O)C(=O)C=C(O)C1=O [Embelin] | 90.5 | 98.8 | 103 | 103 | 100 | 89.7
